Assay outcomes (PubChem)
A selection: hits, their analogues and other compounds. The true share with any hit is near 1.4%.
HePTP inh: inhibitors of human HePTP phosphatase, primary screen, biochemical, absorbance, leukemia target. Tyrosine-protein phosphatase non-receptor type 7 (Homo sapiens), P35236. recombinant HePTP phosphatase activity, OD absorbance. inhibition, % at 20 µM. actives 0.64% (n = 110,000). AID 521, 2006; in the data active = inhibition above about 50%;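 note: plate controls were vehicle for no effect and reference inhibitor for full effect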
FXIa mix inh: FXIa protease inhibitors in compound pools, primary screen, biochemical, 10-compound mixtures | Coagulation factor XI (Homo sapiens), P03951 | purified FXIa, fluorogenic substrate, pooled mixtures | inhibition, % at 5 µM | actives 0.19% (n = 62,000) | AID 680, 2007;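 note: each value is inhibition by a whole ten-compound pool holding the compound; 0% = enzyme with no mixture and 100% = wells lacking enzyme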
Target sequence (P03951 19-387 limits assumed): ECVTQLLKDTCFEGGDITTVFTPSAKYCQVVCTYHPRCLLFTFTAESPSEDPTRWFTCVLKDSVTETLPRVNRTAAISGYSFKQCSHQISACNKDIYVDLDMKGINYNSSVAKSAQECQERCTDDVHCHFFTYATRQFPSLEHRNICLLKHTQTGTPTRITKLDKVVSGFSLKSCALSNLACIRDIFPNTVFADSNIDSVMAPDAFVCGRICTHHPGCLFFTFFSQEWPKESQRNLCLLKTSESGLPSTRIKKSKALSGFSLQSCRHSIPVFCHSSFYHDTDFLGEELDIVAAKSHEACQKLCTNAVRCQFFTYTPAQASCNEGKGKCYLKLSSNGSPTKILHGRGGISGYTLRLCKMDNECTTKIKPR
Target sequence (P03951 388-625 limits assumed): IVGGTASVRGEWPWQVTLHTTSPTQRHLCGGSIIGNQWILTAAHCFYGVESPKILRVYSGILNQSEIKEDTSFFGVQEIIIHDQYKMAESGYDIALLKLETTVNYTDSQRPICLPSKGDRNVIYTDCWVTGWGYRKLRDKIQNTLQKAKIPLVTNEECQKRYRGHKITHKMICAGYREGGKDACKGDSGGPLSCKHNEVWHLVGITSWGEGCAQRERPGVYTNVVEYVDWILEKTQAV
C1s inh: complement C1s protease inhibitors, primary screen, biochemical, 10-compound mixtures. purified C1s, fluorogenic AMC substrate, pooled mixtures. mean inhibition % of two 10-compound mixtures (active compounds read high), % at 5 µM (by protocol). actives 0.16% (n = 62,000);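 active = inhibition above 20% in each of the two 10-compound mixture wells holding the compound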;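 note: 0% = enzyme wells lacking compound mixture and 100% = no-enzyme blank wells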
PLAP act: PLAP enzyme activators, biochemical, luminescence, HTS. Alkaline phosphatase, placental type (Homo sapiens), P05187. activation fold at 20 µM. purified PLAP enzyme, luminescent substrate read-out; active compounds read high. actives 1.2% (n = 96,000); in the data active = activation fold above about 2
Cathepsin G inh: human cathepsin G inhibitors, primary screen, biochemical, pooled compound mixtures, AMC fluorescence; AID 581, 2007; actives 0.2% (n = 62,000); P08311; purified enzyme, AMC-tetrapeptide fluorescence; inhibition, % at 5 µM (by protocol);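 active = inhibition above 20% in each of the two mixture wells holding the compound; inactive = inhibition of 20% or less in either well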;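 note: 0% = enzyme control without mixture and 100% = blank lacking enzyme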
FXIIa mix inh: human factor XIIa inhibitors, primary screen, biochemical, pooled compound mixtures, fluorogenic substrate. Coagulation factor XII (Homo sapiens), P00748. purified FXIIa. inhibition, % at 5 µM. actives 0.2% (n = 62,000);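 note: 0% = enzyme without compound and 100% = no enzyme blank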
Starred values were filed as active, the others as inactive. Cut-off read from the data, not from the text of the source, unless noted: active = inhibition above about 20% (passing the limit was not always enough); inactive = the rest.

What do the screens show for `Cc1cc(NC(=O)c2ccc(-c3ccc(Br)cc3)o2)ccc1NC(=O)c1ccco1`?
HePTP inh: -2

What do the screens show for `O=C(NCCCO)c1cccc([N+](=O)[O-])c1`?
HePTP inh: 5

How did O=C(Nc1ccc(-c2nc3ccccc3[nH]2)cc1)c1cc2ccccc2o1 do in these assays?
HePTP inh: 102*

How did COc1ccc(/C=C/C(=O)Nc2ccc(C(C)=O)cc2)cc1 do in these assays?
HePTP inh: -6

How did Cc1ccc(C2C(C(=O)c3ccco3)=C(O)C(=O)N2c2nnc(C)s2)cc1 (centres undefined) do in these assays?
PLAP act: 1.1

What do the screens show for `COc1cc2nc(CN(C)CC(=O)Nc3ccc(N4CCOCC4)cc3)[nH]c(=O)c2cc1OC`?
HePTP inh: 10; FXIa mix inh: -6; C1s inh: -77; PLAP act: 2.3*; Cathepsin G inh: -7; FXIIa mix inh: -19

What do the screens show for `O=C(N/N=C/c1ccc(F)cc1)c1cc(-c2ccc3ccccc3c2)n[nH]1`?
HePTP inh: -1

What do the screens show for `CCc1ccc2nc(Nc3nc(COC)cc(=O)[nH]3)nc(C)c2c1`?
PLAP act: 2.5*

Results for CCOC(=O)Cc1nnc(NC(=O)C(CC)Sc2nnc3c4ccccc4n(C)c3n2)s1 (centres undefined) ?
HePTP inh: 11; FXIa mix inh: 12; C1s inh: 22*; PLAP act: 1.4; Cathepsin G inh: 17; FXIIa mix inh: 0

Results for Cc1c(NC(=O)CSc2nc3ccc(Cl)cc3[nH]2)c(=O)n(-c2ccccc2)n1C ?
PLAP act: 2*

How did O=C(CN(C(=O)Cn1nnc(-c2cccs2)n1)c1ccc2c(c1)OCCO2)NCc1ccccc1 do in these assays?
PLAP act: 2.1*

What do the screens show for `CCN(CC(=O)NCc1ccc(F)cc1)Cc1nc2cc(Cl)ccc2c(=O)[nH]1`?
PLAP act: 2.7*

How did Cc1ccc(OCC(=O)NNC(=O)C2CCN(c3ncccn3)CC2)cc1 do in these assays?
PLAP act: 2*

How did COC(=O)c1cc(NC(=O)c2sc3cc(C)ccc3c2Cl)cc(C(=O)OC)c1 do in these assays?
HePTP inh: 7

What do the screens show for `Cc1ccc(OCCOCCN2CCC(C)CC2)cc1`?
HePTP inh: -10

What do the screens show for `Cc1ccc(OCCCCN2CCCCC2)c(Cl)c1`?
HePTP inh: 5

What do the screens show for `CCc1nc(SCc2ccc(OC)cc2)n[nH]1`?
HePTP inh: -5

What do the screens show for `CCOc1ccccc1N(CC(N)=O)S(=O)(=O)c1ccccc1`?
HePTP inh: -1

How did Cc1cc(C)n(-c2nc(NCCC(C)C)c3c4c(sc3n2)COC(C)(C)C4)n1 do in these assays?
PLAP act: 2.9*

How did Cc1cc(C)cc(NC(=O)C(=O)NCc2ccncc2)c1 do in these assays?
HePTP inh: 6

What do the screens show for `COc1ccc(OC)c(NC(=O)CC2C(=O)NCCN2C(=O)Nc2cccc(Cl)c2)c1` (centres undefined)?
PLAP act: 2*

Results for CCOC(=O)c1c(-c2ccc(C)o2)csc1NC(=O)CN(C)CC(=O)Nc1ccc(C)cc1 ?
PLAP act: 2.2*

What do the screens show for `C/C(CC(=O)Nc1ccc(N(C)C)cc1)=N\NC(=O)c1ccccn1`?
PLAP act: 2*

Results for Cc1ccc(SCC(=O)NCc2ccco2)cc1 ?
HePTP inh: 1; FXIa mix inh: -3; C1s inh: 14; Cathepsin G inh: 5; FXIIa mix inh: 2

How did CCOC(=O)C1=C(C)NC2=C(C(=O)CC(C)(C)C2)C1c1ccc(OC(F)F)cc1 (centres undefined) do in these assays?
HePTP inh: -3

What do the screens show for `O=C(O)c1ccc(Oc2ccc3c(c2)C(=O)N(c2ccc([N+](=O)[O-])cc2)C3=O)cc1`?
HePTP inh: 3

Results for CCOc1ccccc1/C=C1/C(=O)NN(c2ccc(I)cc2)C1=O ?
HePTP inh: 18

What do the screens show for `CCn1nc(NC(=O)c2ccccn2)c2cc3cc(C)ccc3nc21`?
HePTP inh: 6; FXIa mix inh: -4; C1s inh: -21; PLAP act: 1.8; Cathepsin G inh: 4; FXIIa mix inh: -1

What do the screens show for `Oc1ccccc1-c1cc(-c2ccc3c(c2)OCCO3)n[nH]1`?
HePTP inh: -2; FXIa mix inh: 4; C1s inh: 13; PLAP act: 1.9; Cathepsin G inh: 8; FXIIa mix inh: 4

What do the screens show for `Cc1onc(-c2ccccc2)c1C(=O)N1CCN(c2ccc(Cl)cc2)CC1`?
HePTP inh: 104*

How did Clc1ccccc1OCCCCCN1CCCC1 do in these assays?
HePTP inh: -15

How did Cc1ccc(NC(=O)c2ccccc2C(F)(F)F)c(C)c1 do in these assays?
HePTP inh: -1

What do the screens show for `COC(=O)c1cc(CSc2nc3ccccc3[nH]2)oc1C`?
PLAP act: 2.3*

How did CCN1C(=O)C(=Cc2ccc(-c3cccc(C(=O)O)c3)o2)C(=O)N(CC)C1=S do in these assays?
HePTP inh: 15

Results for O=[N+]([O-])c1ccc2c(c1)C1C=CCC1C(c1ccccc1Cl)N2 (centres undefined) ?
HePTP inh: -7

What do the screens show for `COc1cc(/C=C2\C(=O)N(c3cccc(C(=O)O)c3)N=C2C)c([N+](=O)[O-])cc1OC`?
HePTP inh: 75*

What do the screens show for `CCC(=O)Oc1ccc(C(CC)C(CC)c2ccc(OC(=O)CC)cc2)cc1` (centres undefined)?
HePTP inh: 3; FXIa mix inh: 8; C1s inh: 22*; Cathepsin G inh: 9; FXIIa mix inh: 5

How did O=C(N/N=C/c1cccs1)c1cc(-c2ccc(Cl)cc2)n[nH]1 do in these assays?
HePTP inh: -5
